The list is not random: actives were taken first. Their share in the collection is about 11%.
IMPase Li cell: qHTS Assay for Identifying the Cell-Membrane Permeable IMPase Inhibitors: Potentiation with Lithium | CHO-M1 cells, IP1 TR-FRET (IP-One), carbachol + lithium | Potency, µM (series often up to 59.4 µM), inactives show at the top dose activity, negative = IMPase inhibition, hits mostly inhibitors | actives 0.35% (n = 210,000);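 also: IP1 builds up when IMPase is blocked and the TR-FRET signal falls; potency is read from the fitted curve at half-maximal effect; plate controls were basal vehicle for no effect and high inhibitor control for full effect; nearly all actives have a fitted effect of over 50% in size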
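Readout is a homogeneous TR-FRET IP1 immunoassay (Ex 320, Em 665 and 620), where raised cytosolic IP1 lowers signal. Cells were CHO-M1 treated 30 min at 37C with test compounds plus a little lithium; AC50 values came from Hill-equation fitting.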
PNC inhibitor: High Content Assay for Compounds that inhibit the Assembly of the Perinucleolar Compartment; PC3M PTB-GFP, PNC prevalence imaging, 16 h; active compounds read low; activity change (PNC), negative = inhibition, % at 10 µM; actives 3.1% (n = 140,000); AID 2417, 2010;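 active = readout at or below -70, meaning at least 70% loss of cells showing the perinucleolar compartment, a nuclear body marking cancer cells; inconclusive = readout between -30 and a set limit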;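 also: plate controls were DMSO wells for no effect and camptothecin positive control wells for full effect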
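Read-out is percentage of cells bearing a perinucleolar compartment, from automated 20x imaging of fixed, Hoechst-stained PC3M PTB-GFP cells. Cells were seeded 4 h, then exposed 16 h to compound (23 nl of library stock) in duplicate plates.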
HPGD block: qHTS Assay for Inhibitors of HPGD (15-Hydroxyprostaglandin Dehydrogenase); 15-hydroxyprostaglandin dehydrogenase [NAD(+)] (Homo sapiens), P15428; purified HPGD, NADH fluorescence kinetic, PGE2 substrate; Potency, µM, for the others: at the top dose activity change, negative = inhibition, hits mostly inhibitors; actives 4.3% (n = 150,000); AID 894, 2007; active = well fitted inhibition curve with a large enough effect, not every such curve was filed as active; inconclusive = small, poorly fitted or top-dose-only effect, or another doubt; inactive = no such curve, though single readings can be large or run the other way; also: potency is read from the fitted curve at half-maximal effect
Target sequence (P15428 whole entry, looked up): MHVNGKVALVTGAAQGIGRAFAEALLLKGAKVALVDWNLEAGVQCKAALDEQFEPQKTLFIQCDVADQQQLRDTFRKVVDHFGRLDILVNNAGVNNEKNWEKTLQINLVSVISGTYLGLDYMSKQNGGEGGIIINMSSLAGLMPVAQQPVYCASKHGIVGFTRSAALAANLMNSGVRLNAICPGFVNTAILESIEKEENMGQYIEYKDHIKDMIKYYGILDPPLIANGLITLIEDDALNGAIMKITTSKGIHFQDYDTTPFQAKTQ
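20 nM HPGD preincubated 15 min at room temperature with compound in 50 mM Tris-HCl pH 8, 0.01% Tween 20. Started with 1 mM NAD+ and 30 uM prostaglandin E2; NADH fluorescence (360/450 nm) read 5 times over 30-s intervals, last minus first.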
ALDH1A1 inh: qHTS Assay for Inhibitors of Aldehyde Dehydrogenase 1 (ALDH1A1); Purified ALDH1A1, NADH fluorescence, propionaldehyde substrate; Potency, µM (highest dose often 75.3 µM), inactives show at the highest dose activity, negative = inhibition, hits mostly inhibitors; actives 7.3% (n = 220,000); AID 1030, 2008; active = well fitted inhibition curve with a large enough effect, not every such curve was filed as active; inconclusive = small, poorly fitted or top-dose-only effect, or another doubt; inactive = no such curve, though single readings can be large or run the other way;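 also: potency is read from the fitted curve at half-maximal effect; plate controls were no enzyme wells and a reference inhibitor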
ALOX12 inhib: qHTS Assay for Inhibitors of 12-hLO (12-human lipoxygenase) | Polyunsaturated fatty acid lipoxygenase ALOX12 (Homo sapiens), P18054 | purified 12-hLO, xylenol orange hydroperoxide absorbance | Potency, µM (titrated, usually from 57.1 µM), without a hit: at the top dose activity change, negative = inhibition, most hits filed as inhibitors | actives 0.12% (n = 150,000); also: potency is read from the fitted curve at half-maximal effect; nearly all actives have a fitted effect of over 55% in size
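Purified human 12hLO (150 nM final) was preincubated with compounds for 15 min at room temperature in 25 mM Hepes pH 7.0, 0.01% Triton X-100, then reacted with 40 uM arachidonic acid for 30 min. Hydroperoxide was detected with ferrous iron/xylenol orange.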
IMPase inh: qHTS Assay for Identifying the Cell-Membrane Permeable IMPase Inhibitors; Inositol monophosphatase 1 (Rattus norvegicus), P97697; CHO-M1 cells, IP1 accumulation, HTRF TR-FRET ratio; inhibition (IP1 accumulation), % at 46.1 µM; 120,000 tested, under 10 active; active = well fitted curve in the direction sought with a large enough effect in the signal ratio, not every such curve was filed as active; inconclusive = small, poorly fitted or top-dose-only effect, or a change in a side signal; inactive = no such curve, though single readings can be large or run the other way; the % refers to the signal ratio;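 also: cells stimulated with carbachol in lithium chloride buffer; plate controls were DMSO basal wells for no effect and reference inhibitor wells for full effect; higher means more IMPase inhibition seen as more IP1 and lower FRET ratio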
Target sequence (P97697 whole entry, looked up): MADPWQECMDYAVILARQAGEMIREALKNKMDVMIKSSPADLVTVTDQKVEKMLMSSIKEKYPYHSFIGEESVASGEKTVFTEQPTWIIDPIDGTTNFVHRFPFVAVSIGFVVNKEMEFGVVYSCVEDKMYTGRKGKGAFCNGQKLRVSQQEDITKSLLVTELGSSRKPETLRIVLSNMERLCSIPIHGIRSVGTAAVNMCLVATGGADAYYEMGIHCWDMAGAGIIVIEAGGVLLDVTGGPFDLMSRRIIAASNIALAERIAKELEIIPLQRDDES
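Elevated IP1 in lysates lowers TR-FRET signal (665/620 ratio and 620 channel reported). Cells were CHO-M1, given carbachol (50 uM as added) plus 50mM LiCl, pH 7.4, 30 min, 37C; compounds titrated up to 46 uM; AC50 by Hill equation.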
* = called active by the depositor; ? = inconclusive; . = no result given; ! = repeats disagree; [ ] = dose if it differs, or a comment. Unless noted, calls follow the shape of the dose curve; as a rule, active = well fitted curve in the direction sought with a large enough effect; inconclusive = small, poorly fitted or top-dose-only effect, or another doubt; inactive = no such curve, though single readings can be large; an effect the other way counts as inactive or inconclusive. Unless noted, % is scaled to controls: 0 for no effect and ±100 for the full control effect.

SMILES | IMPase Li cell | PNC inhibitor | HPGD block | ALDH1A1 inh | ALOX12 inhib | IMPase inh
Nc1sc2c(c1C(=O)c1ccccc1)CCCC2 | -5%[38.3 µM] | 6 | ? | 14µM* | -21% | -4
O=C(O)COc1ccccc1C(Nc1cccnc1)c1cc(Cl)c2cccnc2c1O (centres undefined) | 13% | . | . | -4% | . | .
O=C(NC(=S)Nc1nc2ccccc2s1)c1cccs1 | 9% | -100* | -18% | 3.5µM* | 0% | .
COc1cccc2c1OC(=O)CC2c1ccc(C)cc1 (centres undefined) | 4% | . | ? | -4%[120 µM] | -17%[0.00818 µM] | .
COc1ccc(C(=O)N2CCC3(CCN(Cc4ccccc4)CC3)CC2)cc1 | 17% | . | -3% | -4% | 0% | .
O=C(OCc1nnc(-c2ccccc2)o1)c1ccco1 | -22%[38.3 µM] | -6 | 8.9µM* | ? | -2% | 11
OC[C@H]1O[C@@H](n2cnc3c(NCc4ccccc4)ncnc32)[C@H](O)[C@@H]1O | 1% | . | -5% | 6% | -3% | -7
CCN1CCN(C(=S)c2ccc(SC)cc2)CC1 | -5%[38.3 µM] | 5 | ? | ? | 1% | -1
CCOc1ccc(Nc2nc3cc(Cl)c(Cl)cc3nc2-n2nc(C)cc2C)cc1 | . | . | . | . | . | 7
COC(=O)[C@@H]1C[C@@]2(O)[C@@H](O)[C@@H](O)[C@@H](O)C[C@H]2N1Cc1ccc(C(C)(C)C)cc1 | -5% | . | -11% | ? | -3% | .
Clc1ccc(OCc2nn3c(-c4ccco4)nnc3s2)c(Cl)c1 | 12%[38.3 µM] | 22 | 3.2µM* | -9% | -7% | 14
COc1ccc(Cl)cc1NC(=S)Nc1cccc(C)c1 | 8% | . | . | -8% | . | .
CCOC(=O)c1oc2ccccc2c1CSc1nnnn1-c1ccccc1 | 2%[38.3 µM] | -7 | -13% | 6.3µM* | -7% | 7
Cc1ccccc1CSCCC(=O)NCCc1ccccc1 | -11% | . | . | -12% | . | .
COc1cccc(C(=O)CSc2nc3ccccc3n2CC(=O)N(C(C)C)C(C)C)c1 | 0% | -100* | -8% | -2% | 4% | -6
COc1ccc(C(=O)NCCc2nc3ccccc3[nH]2)cc1 | . | . | . | . | . | 11
COC(=O)C(CCCCNC(=O)OCc1ccccc1)NC(=O)CN (centres undefined) | 18%[38.3 µM] | 29 | -3% | 28µM* | 4% | 9
O=C1c2ccccc2C(=O)c2c(NC(=O)c3ccc4c5c(ncnc35)-c3ccccc3C4=O)cccc21 | 3% | . | -2% | -1%[13.5 µM] | 3%[11.4 µM] | .
CN(C)CCc1c[nH]c2ccc(CS(=O)(=O)N3CCCC3)cc12 | 6% | . | -6% | -4% | -1% | .
O=[N+]([O-])c1cccc(/C=N/Nc2nnc(-c3ccccc3)c(-c3ccccc3)n2)c1 | 4% | -18 | -4% | -3% | 0% | 16
COc1ccc(C(=O)NCC(=O)OCC(=O)NC2CCCC2)cc1 | -2% | . | . | ? | . | .
O=C(NNS(=O)(=O)c1ccccc1)C1CC(c2cccnc2)=NO1 (centres undefined) | -4% | . | . | 3% | . | .
NCC1CCC(C(=O)O)CC1 (centres undefined) | 9% | . | -3% | 12% | -1% | 3[20.6 µM]
COC(=O)C1=C(C)N(c2ccc(F)cc2)/C(=C/c2ccc(O)cc2)C1=O | -2% | . | . | -11% | . | .
Cc1ccc(-c2csc(=S)n2CC(=O)OCC(=O)NC(C)C(C)C)cc1 (centres undefined) | -7%[38.3 µM] | -5 | -15% | 1.6µM* | 4% | 12
SMILES | IMPase Li cell | PNC inhibitor | HPGD block | ALDH1A1 inh | ALOX12 inhib | IMPase inh
C=C(C)COc1ccc2c(c1)CCC1C2CC[C@]2(C)C(=O)/C(=N/O)CC12 (some centres undefined) | -12% | . | 2% | 7%[13.5 µM] | 5%[11.4 µM] | .
O=C(C1=C(O)C(=O)N(CCCN2CCOCC2)C1c1ccncc1)c1cc2ccccc2o1 (centres undefined) | -18% | 15 | -7% | 14µM* | -7% | -25
COc1cccc(-c2nccc(NCc3ccc(OC)cc3OC)n2)c1 | 14% | . | . | -9% | . | .
N#Cc1c2n(c3c(=S)nc[nH]c13)CCCCC2 | ? | -7 | -27% | 19µM* | -21% | -6
CCc1c(C)sc(NC(=S)Nc2cccnc2)c1C(=O)OC | -19% | . | . | 9.5µM* | . | .
COc1ccc(/C=N/n2c(-c3cccs3)n[nH]c2=S)cc1 | -2%[38.3 µM] | 23 | 4µM* | -9% | -17% | 4
COc1ccc(N(C(=O)COc2ccccc2OC)S(=O)(=O)c2ccc(Cl)cc2)cc1 | . | . | . | . | . | -8
CC(=O)c1ccc(OC2C(O)COC2/C=C/c2ccc(Cl)cc2)cc1 (centres undefined) | . | . | . | 4µM*! | . | .
Nc1nc(N)nc(CC(=O)O)n1 | 4% | . | -13% | 0%[13.5 µM] | 0%[11.4 µM] | .
CCCOC(=O)c1ccc(NC(=O)c2ccoc2C)cc1 | 21% | ? | 32µM* | ? | 7% | 7
C=CC(C)(O)CC/C=C(\C)CCC=C(C)C (centres undefined) | 1% | . | -5% | -6% | 2% | .
COC(=O)c1ccc(NC(=O)Cn2c(-c3nonc3N)nc3ccccc32)cc1 | -12% | . | . | -10% | . | -4
Cc1nn2c(N)c(C#N)cnc2c1-c1ccccc1 | 5% | -82* | -4% | -2% | -5% | 5
CC(=O)O[C@@H](C)C[N+](C)(C)C | -6% | . | -7% | -4%[20.9 µM] | 0%[25.6 µM] | -6[20.6 µM]
Cc1cc(C)c(C(N)=O)c(Nc2ccc3c(c2)OCCO3)n1 | 1% | -100* | -13% | -4% | 1% | -4
COc1cccc(C(=O)CN2CCN(S(=O)(=O)c3ccc(Br)cc3)CC2)c1 | -2%[38.3 µM] | 0 | -7% | 11µM* | -11% | 7
O=c1c(-c2ccc(Cl)cc2)nc2cnc(N3CCOCC3)nc2n1-c1ccccc1 | -9% | . | . | ? | . | .
Oc1ccc(Nc2nnc(-c3ccc(O)cc3)c3ccccc23)cc1 | 17% | . | . | 5% | . | .
CCN(CC)S(=O)(=O)c1ccc(N2CCOCC2)c(NS(=O)(=O)c2ccc(C)c(C)c2)c1 | -1% | -4 | -5% | 0.89µM* | 0% | 8
O=C1Nc2ccccc2SC(c2ccccc2)C1O (centres undefined) | -9%[38.3 µM] | ? | 28µM* | -13% | -19% | 4
Brc1cc(Br)c2nc(-c3cccs3)ccc2c1 | 10µM* | 18 | -8% | -4% | -4% | ?
Nc1nc(N)c2nc(CNc3ccc(C(=O)N[C@H](CCC(=O)O)C(=O)O)cc3)cnc2n1 | . | . | . | . | -2% | 0

High-throughput results (PubChem)
